Assay results taken from PubChem BioAssay AID651815 (National Center for Advancing Translational Sciences (NCATS), 2012).
In all, about 2,100 compounds went through this assay and about 1,100 (52%) were called active. About 29% were inconclusive and are not listed. So high a share suggests a set chosen from earlier hits. The list shows a part of the results. Values without a mark were called inactive. The call rests on the fitted dose curve; in most records, active means well fitted inhibition curve with a large enough effect; inconclusive means small, poorly fitted or top-dose-only effect; inactive means no such curve, though single readings can be large or run the other way.

The compounds below were run against DNA dC->dU-editing enzyme APOBEC-3F (Homo sapiens) (UniProt Q8IUX4) (assay: qHTS for inhibitors of Vif-A3F interactions: Cherry picks counterscreen). Details: HeLa A3F-eYFP/Vif cells, eYFP fluorescence, 24 h; series mostly up to 46.1 µM; activity, negative = inhibitor: at the top concentration.
DNA dC->dU-editing enzyme APOBEC-3F (Homo sapiens), sequence (Q8IUX4 whole entry, looked up): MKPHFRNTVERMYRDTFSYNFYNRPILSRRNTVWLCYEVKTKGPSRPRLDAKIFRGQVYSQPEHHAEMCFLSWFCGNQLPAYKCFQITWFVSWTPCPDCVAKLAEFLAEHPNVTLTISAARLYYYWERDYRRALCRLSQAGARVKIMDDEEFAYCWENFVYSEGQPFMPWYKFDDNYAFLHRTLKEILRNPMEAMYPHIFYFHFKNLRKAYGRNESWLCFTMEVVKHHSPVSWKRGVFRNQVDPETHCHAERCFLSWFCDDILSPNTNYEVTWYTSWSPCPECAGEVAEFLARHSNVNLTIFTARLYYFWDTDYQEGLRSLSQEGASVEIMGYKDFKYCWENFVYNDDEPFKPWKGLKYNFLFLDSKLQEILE
In short: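 Rescue of Vif-driven A3F-eYFP degradation read as cellular eYFP fluorescence after 24 h compound exposure (several concentrations) in stable HeLa cells; MG132 (2 mM stock) as positive control.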
Further: nearly all actives have a fitted effect of over 65% in size.
On the % scale 0 is the no-effect control and ±100 the full control effect; potency means the concentration at half of the fitted maximal effect.

Structure (SMILES) | Potency | activity, negative = inhibitor
O=C(CSc1nc(-c2ccco2)cc(C(F)(F)F)n1)Nc1cccnc1 | 11.2 µM (active) | 
Cc1ccc(-c2cc(NC=O)c3ncc(-c4cnn(C)c4)n3c2)cc1 | 5.59 µM (active) | 
CN1CCc2c(sc(NC(=O)CSc3ccc(F)cc3)c2-c2nc3ccccc3s2)C1 | 14.6 µM (active) | 
CCOc1ccccc1Nc1nnc(-c2cc3cc(Cl)ccc3oc2=O)s1 | 5.17 µM (active) | 
Cc1ccc(CNC(=O)c2cccc3c2C(=O)c2ccc(N4CCC(C)CC4)cc2S3(=O)=O)cc1 | 14.6 µM (active) | 
Cc1ccc(C2=NN(C(=O)c3cccs3)C(c3ccccc3O)C2)cc1 (stereo not drawn) |  | -4.39% [at 36.9 µM]
COCCN(CCOC)Cc1c(O)ccc2c1O/C(=C\c1ccc(C)o1)C2=O |  | -6.56%
COC(=O)/C(=C\Nc1ccc(Cl)cc1Cl)NC(=O)c1ccc(OC)cc1 | 3.96 µM (active) | 
Cc1ccccc1NC(=O)c1sc2nc3c(c(-c4ccco4)c2c1N)CCC3 |  | -29.3% [at 36.9 µM]
CCc1ccc(C(=O)NC(=S)Nc2ccc(N3CCOCC3)cc2)cc1 |  | 3.84%
O=C(O)c1ccc(NS(=O)(=O)c2cccc(C(=O)Nc3ccccc3[N+](=O)[O-])c2)cc1 |  | -7.28% [at 36.9 µM]
CN1CCC(OC(=O)c2cc3cc(Cl)cc(Cl)c3oc2=O)CC1 |  | -1.35% [at 36.9 µM]
O=C(/C=C/c1ccco1)NC(=S)Nc1cccc(-c2nc3ccccc3o2)c1 | 4.98 µM (active) | 
CCC(=O)NC(c1ccc(OC)cc1)c1c(O)ccc2ccccc12 (stereo not drawn) | 6.27 µM (active) | 
NNC(=S)Nc1c(F)cc(F)cc1Br |  | -2.67%
O=C(Nc1ccccc1-c1nc2ccccc2[nH]1)c1ccc(N2C(=O)CCC2=O)cc1 | 16.4 µM (active) | 
N#Cc1sc2nc(-c3cccs3)cc(-c3ccc(Cl)cc3)c2c1N | 12.5 µM (active) | 
C=C(C)CNC(=S)NNC(=O)c1ccco1 |  | -0.583% [at 36.9 µM]
Cc1cc(NC(=O)NC(=O)c2ccccc2NC(=O)C(C)N)ccc1Oc1ncc(Br)cn1 (stereo not drawn) | 3.14 µM (active) | 
COc1cc(C(=O)Nc2ccc3c(c2)ncn3C)cc(OC)c1OC | 5.59 µM (active) | 
CCOC(=O)/C(=C/C1=CC(=C/N(C)C)/C(=O)O1)C(C)=O |  | 2.81%
CCn1cc(/C=C/c2cc[n+](C)cc2)c2ccccc21 | 0.0498 µM (active) | 
CCCCn1c(N)c(N(Cc2ccccc2OC)C(=O)c2ccc([N+](=O)[O-])s2)c(=O)[nH]c1=O |  | -16.1%
Cc1ccnc(NC(=O)Nc2ccc3c(c2)N(C)C(=O)CS3)c1 | 23.1 µM (active) | 

Structure (SMILES) | Potency | activity, negative = inhibitor
CCN(CC)c1ccc(/C=C/c2ccncc2)cc1 | 13 µM (active) | 
COc1ccccc1-c1cc(NC=O)c2ncc(-c3cccc(C(=O)N(C)C)c3)n2c1 | 14 µM (active) | 
CC(=O)Nc1ccc(-c2ccnc3c2CC(C(=O)NCc2cccc(Cl)c2)O3)cc1 (stereo not drawn) | 3.53 µM (active) | 
CN1C(=O)C(O)(C2COC(C)(C)CC2=O)c2cc(Br)ccc21 (stereo not drawn) |  | -13.4% [at 36.9 µM]
COc1ccc(C2CC(c3ccncc3)=NN2c2ccc(S(N)(=O)=O)cc2)cc1 (stereo not drawn) | 20.6 µM (active) | 
CNC(=O)C(Sc1nc(C)nc2c1oc1ccccc12)C(C)=O (stereo not drawn) |  | -17.5% [at 36.9 µM]
Cc1ccc(NC(=S)Nc2ccccn2)c(C)c1 |  | 1.93%
Cc1ccc(N=Cc2c(O)n(-c3nccs3)c(=O)c3ccccc23)c(C)c1 |  | -8.48%
CN(C)c1ccc(/C=C(\C#N)C(=O)Nc2nc3c(s2)CCN(Cc2ccccc2)C3)cc1 | 0.396 µM (active) | 
O=C(NCc1cccc(C(F)(F)F)c1)c1cccc2c1C(=O)c1ccc(N3CCC(Cc4ccccc4)CC3)cc1S2(=O)=O | 18.4 µM (active) | 
C(=C\c1c[nH]c2ccccc12)/c1nccc2ccccc12 | 18.4 µM (active) | 
COc1cc(-c2cc(NC=O)c3ncc(-c4ccc(C(C)=O)cc4)n3c2)cc(OC)c1OC | 17.7 µM (active) | 
O=c1[nH]c(CN2CCN(c3ccccc3)CC2)nc2scc(-c3ccccc3)c12 | 16.4 µM (active) | 
COc1ccc2nccc(/C=C/c3ccc(N(C)C)cc3)c2c1 | 23.1 µM (active) | 
O=C(CCl)N1c2ccccc2Oc2ccc3ccccc3c21 | 14 µM (active) | 
CCN1C(=S)SC(=O)C1=C1C=C(C)N(Cc2ccco2)C(C)=C1 | 15.8 µM (active) | 
COc1ccc(CN(C(C)=O)c2cccc(C)c2C)cc1 | 15.8 µM (active) | 
O=C(C[n+]1cccc2cc(Cl)ccc21)c1ccc2ccccc2c1 | 20.6 µM (active) | 
N#C/C(=C\c1ccc(N2CCOCC2)o1)C(=O)NCCc1ccccc1 |  | 39.2%
COc1ccc(-c2nc3c4ccccc4ccn3c2Cc2ccsc2)cc1OC |  | -14.4% [at 36.9 µM]
CCCCN(CCC(=O)O)c1ccc(/C=C/c2ccnc3ccccc23)cc1 | 18.4 µM (active) | 
O=c1c2cc3ccccc3n2cnn1Cc1ccccc1F | 14 µM (active) | 
CCN(CC)c1ccc2cc(-c3nc(-c4cccs4)no3)c(=O)oc2c1 | 0.291 µM (active) | 
Cc1ccccc1OCC(=O)NNC(=O)Nc1ccc(Cl)cc1 | 4.98 µM (active) | 
